A number with no mark means an inactive call. Records with an inconclusive call do not appear. A call without a number means that no potency is given here. Activity calls are given as the source filed them. Unless noted, the call rests on the fitted dose curve; in most records, active means well fitted curve in the direction sought with a large enough effect in the repeat runs; inconclusive means weak or mixed curves; inactive means no such curve, though single readings can be large; an effect the other way counts as inactive or inconclusive.
Columns and labels:
[1] = qHTS assay to identify small molecule agonists of the hypoxia (HIF-1) signaling pathway - cell viability counter screen (AID 1224844; calls by dose curve; further: nearly all actives have a fitted effect of over 50% in size)
Outline: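 HRE-bla ME-180 cells in medium with 0.5% dialyzed FBS were preincubated 5 hrs at 37C, exposed to compounds for 17 hrs, then viability was read as CellTiter-Glo luminescence after 30 min at room temperature, in the reporter wells.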

[2] = qHTS assay to identify small molecule agonists of H2AX (AID 1224845; active means well fitted activation curve with a large enough effect in the signal ratio in the repeat runs, not every such curve was filed as active; the % refers to the signal ratio)
Outline: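 Wild-type CHO-K1 cells, plated overnight, exposed 3hr at 37C to 15 concentrations (0.76% DMSO final). Lysed, then HTRF anti-pH2AX (S139) cryptate and anti-H2AX-d2 antibodies, 24 hr room temperature; 665/620 nm emission read.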

[3] = qHTS assay to identify small molecule agonists of the hypoxia (HIF-1) signaling pathway (AID 1224846; active means well fitted activation curve with a large enough effect in the signal ratio in the repeat runs, not every such curve was filed as active; the % refers to the signal ratio)
Outline: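 HRE-bla ME-180 cells (beta-lactamase reporter under hypoxia response element) were plated at 2,000 cells/well in medium with 0.5% dialyzed FBS, rested 5 hrs, then given compounds in DMSO for 17 hrs at 37C, 5% CO2. Reporter induction was read with CCF4-AM FRET substrate.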

[4] = qHTS assay to identify small molecule agonists of H2AX - cell viability counter screen (AID 1224847; calls by dose curve; further: nearly all actives have a fitted effect of over 30% in size; further: potency means the concentration at half of the fitted maximal effect; on activity change, negative = cytotoxicity: top concentration of the series differs between compounds)
Outline: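 CHO-K1 cells plated overnight at 37C, then exposed 3 h at 37C to compounds at 15 concentrations (0.76% DMSO final). Viability by CellTiter-Glo luminescence after 30 min at room temperature.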

[5] = qHTS RealTime-Glo MT Cell Viability Assay in HepG2 cells - 24 hour (AID 1224867); further: nearly all actives have a fitted effect of over 50% in size
Outline: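 Tox21 10K library screened in qHTS format on HepG2 cells carrying RealTime-Glo reagents. Compounds were added after a 5 h preincubation, and the luminescent signal from continuous culture was measured repeatedly during 40 h treatment.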

[6] = qHTS RealTime-Glo MT Cell Viability Assay in HEK293 cells - 32 hour (AID 1224868); further: top concentration of the series differs between compounds; nearly all actives have a fitted effect of over 50% in size
Outline: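 Luminescence generated by NanoLuc from substrate produced by living HEK293 cells served as the viability signal. Each value reflects the reading at its stated time point during continuous 40 h compound exposure at 37 C.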

[7] = A CellTox Green Cytotoxicity Assay to monitor cytotoxicity in HEK293 cells - 0 hour (AID 1224869); further: nearly all actives have a fitted effect of over 50% in size
Outline: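 HEK293 cells premixed with CellTox Green dye were seeded at 600 cells/well and left 5 h at 37 C/5% CO2 before pin transfer of 23 nL compound in DMSO. Fluorescence from dye bound to dead-cell DNA was read during 40 h treatment.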

[8] = qHTS RealTime-Glo MT Cell Viability Assay in HepG2 cells - 40 hour (AID 1224870); further: nearly all actives have a fitted effect of over 50% in size
Outline: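 HepG2 cells (600/well) mixed with RealTime-Glo MT reagent, settled 5 h at 37 C/5% CO2 before compound addition. Nonlytic NanoLuc luminescence from viable-cell prosubstrate reduction read repeatedly during 40 h treatment at 37 C.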

SMILES | Potency [1] | Potency [2] | Potency [3] | Potency [4] | Potency [5] | Potency [6] | Potency [7] | Potency [8] | activity change, negative = cytotoxicity [1] | activation (H2AX phosphorylation) [2] | activation [3] | activity change, negative = cytotoxicity [4] | activity change, negative = cytotoxicity [5] | activity change, negative = cytotoxic [6] | activity change, negative = cytotoxic [8]
O[C@@H]([C@H](O)[C@H](O)CBr)[C@H](O)CBr | inactive | inactive | inactive | inactive | inactive | inactive | inactive | inactive | – | – | – | – | – | – | –
CCCCC(CC)COC(=O)CCCCC(=O)OCc1ccccc1 (centres undefined) | inactive | inactive | inactive | inactive | inactive | inactive | inactive | inactive | – | – | – | – | – | – | –
C=C(C)c1cccc(C(=C)C)c1 | inactive | inactive | inactive | inactive | inactive | inactive | inactive | inactive | – | – | – | – | – | – | –
CCCC[P+](C)(CCCC)CCCC | inactive | inactive | inactive | inactive | inactive | – | inactive | inactive | – | – | – | – | – | – | –
CC1(C)CC(O)CC(C)(C)N1 | inactive | inactive | inactive | inactive | inactive | inactive | inactive | inactive | – | – | – | – | – | – | –
OC/C=C/CO | inactive | inactive | inactive | inactive | inactive | inactive | inactive | inactive | – | – | – | – | – | – | –
CCCCOC(=O)CC | inactive | inactive | inactive | inactive | inactive | inactive | inactive | inactive | – | – | – | – | – | – | –
CCCC(=O)OCOC(=O)C1=C(C)NC(C)=C(C(=O)OC)C1c1cccc(Cl)c1Cl (centres undefined) | inactive | inactive | inactive | inactive | inactive | inactive | inactive | inactive | – | – | – | – | – | – | –
FC(F)(F)c1cccc(Cl)c1 | inactive | inactive | inactive | inactive | inactive | inactive | – | inactive | – | – | – | – | – | – | –
CCC(CC)C(C)CCOC(C)=O (centres undefined) | inactive | inactive | inactive | inactive | inactive | inactive | inactive | inactive | – | – | – | – | – | – | –
C=Cc1cccc(C)c1 | inactive | inactive | inactive | inactive | inactive | inactive | inactive | inactive | – | – | – | – | – | – | –
COC(C)=O | inactive | inactive | inactive | inactive | inactive | inactive | inactive | inactive | – | – | – | – | – | – | –
C[C@@H](O)[C@H](N)C(=O)O | – | – | – | – | – | – | – | – | -2.15% [at 15.8 µM] | 0.0265% [at 31.6 µM] | -0.487% [at 15.8 µM] | -4.33% [at 31.6 µM] | 0.0975% [at 15.8 µM] | 0.135% [at 15.8 µM] | -3.3% [at 15.8 µM]
CCC(=O)OC(=O)CC | inactive | inactive | inactive | inactive | inactive | inactive | inactive | inactive | – | – | – | – | – | – | –
CC(C(=O)O)c1ccc2c(c1)[nH]c1ccc(Cl)cc12 (centres undefined) | inactive | inactive | inactive | inactive | inactive | inactive | inactive | inactive | – | – | – | – | – | – | –
CC(C)(C)CC(C)(C)c1ccc(Nc2ccc(C(C)(C)CC(C)(C)C)cc2)cc1 | – | – | – | – | – | – | – | – | 0.53% [at 6.97 µM] | 0.788% [at 14 µM] | 3.2% [at 7.01 µM] | 0.45% [at 14 µM] | 0.0274% [at 6.97 µM] | 9.22% [at 6.97 µM] | -1.04% [at 6.97 µM]
O=C(O)Cc1ccc2c(c1)C(=O)c1ccccc1CO2 | inactive | inactive | inactive | inactive | inactive | inactive | inactive | inactive | – | – | – | – | – | – | –
CC(=O)OCC=C(C)C | inactive | inactive | inactive | inactive | inactive | inactive | – | inactive | – | – | – | – | – | – | –
ClCCl | inactive | inactive | inactive | inactive | inactive | inactive | inactive | inactive | – | – | – | – | – | – | –
OC1CCCc2ccccc21 (centres undefined) | inactive | inactive | inactive | inactive | inactive | inactive | inactive | inactive | – | – | – | – | – | – | –
CCCC1CCC(=O)CC1 | inactive | inactive | inactive | inactive | inactive | inactive | inactive | inactive | – | – | – | – | – | – | –
Oc1cc(Cl)cc(Cl)c1Cl | inactive | inactive | inactive | 51.7 µM (active) | inactive | – | inactive | inactive | – | – | – | – | – | – | –
CCO[Si](OCC)(OCC)OCC | inactive | inactive | inactive | inactive | inactive | inactive | inactive | inactive | – | – | – | – | – | – | –
CCCC(=O)OC(C)(C)Cc1ccccc1 | inactive | inactive | inactive | inactive | inactive | inactive | inactive | inactive | – | – | – | – | – | – | –
Nc1nc(N)nc(-c2cc(Cl)ccc2Cl)n1 | inactive | inactive | inactive | inactive | inactive | inactive | inactive | inactive | – | – | – | – | – | – | –
